# Laboratory results published in PubChem BioAssay (NCI).
# This is part of a sample that, as a whole, favours compounds with a hit. Of some 83,000 tested, about 20% had one in any assay.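 Compound tested at a single concentration for 48 hours in 96-well plates; a percent growth value below 10 was scored as active.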 The source made the active and inactive calls.
# Tested on: KM12 colon
# Assay: NCI-60 one-dose screen, 48 h (100 = growth as untreated, 0 = no growth, -100 = all killed)
# Conditions: 10 µM unless noted
row,Compound,growth
1,COc1ccc(-n2c(SCc3n[nH]c(=S)o3)nc3ccc(Cl)cc3c2=O)cc1,98.6% (inactive)
2,CNC(=O)c1cc(Oc2ccc3nc(NC(=O)c4ccc(N5CCOCC5)c(C(F)(F)F)c4)sc3c2)ccn1,56.7% (inactive)
3,COc1ccc(/C=C(/C)c2ccc3ccc(OC)cc3[o+]2)c(O)c1,71.6% (inactive)
4,O=C1[C@H]2Cc3c([nH]c4ccccc34)[C@@H](c3ccc(Br)cc3)N2C(=O)CN1C1CCN(CC2CCCCC2)CC1,-90.1% (active)
5,O=C(c1ccc(O)cc1)[C@@H]1CN[C@@]2(C(=O)Nc3ccccc32)[C@H]1c1ccc(F)cc1,102% (inactive)
6,COc1ccc(/C=C(\C#N)C(=O)N2c3ccccc3Sc3ccc(SC)cc32)cc1F,95.3% (inactive)
7,CN1CCN(Cc2ccc(NC(=O)c3cncc(C#Cc4cnn5cccnc45)c3)cc2C(F)(F)F)CC1,2.87% (active)
8,CCOC(=O)c1c(NC(=O)c2ccccc2C(F)(F)F)sc2c1CCC(=O)C2,7.7% (active)
9,Nc1nc(-c2cccc([N+](=O)[O-])c2)c(N=Nc2ccccc2)s1,44% (inactive)
10,Cc1ccc(C(=O)NN2C(=O)/C(=C/C=C/c3ccco3)SC2=S)cc1,102% (inactive)
11,Cc1nc(-c2ccccc2O)ccc1C(=O)N=Nc1c(O)[nH]c2ccc(Br)cc12,98.3% (inactive)
12,NS(=O)(=O)c1ccc(-n2cc(-c3cccc(NC(=O)c4ccc(N5CCOCC5)c(C(F)(F)F)c4)c3)nn2)cc1,25.8% (inactive)
13,CCc1cccc(NC(=O)CNc2cc(S(=O)(=O)N(C)C)cc(C)c2C)c1,98.9% (inactive)
